Source: PubChem (NMMLSC)
RGS7-Gao: regulators of human RGS7-Galphao interaction | hit rate 0.35% among 220,000 | Multiplexed bead flow cytometry, RGS7-Galphao binding; actives lie on both sides | binding response (% of control), % at 10 µM | P09471 | AID 1439; in the data active means binding response below about 49% or above about 150%; inconclusive means no clear call, values can overlap the other calls; inactive means in between;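 further: fluorescent Galphao held in activated GDP-AlF4 state binding bead-coupled RGS7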
Avidin bead fluor: avidin bead compound fluorescence profile. AID 1775. Avidin beads, compound fluorescence 488/530 nm, flow cytometry; hits give high values. fluorescence (KMESF) at 10 µM. hit rate 0.38% among 220,000; in the data active means fluorescence above about 47
GSH bead fluor: compound fluoresces at 488/530 nm on GSH beads; GSH beads flow cytometry, compound fluorescence 488/530 nm; hits give high values; fluorescence (KMESF) at 10 µM; hit rate 0.25% among 190,000; AID 1776; in the data active means fluorescence above about 89;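 further: glutathione beads carrying GST-tagged Bcl family fusion proteins plus one bare bead set; values are compound well signal with DMSO vehicle wells as background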
RGS16-Gao: RGS16-Galphao interaction regulator (human) | O15492+P09471 | bead-based flow cytometry RGS16-Galphao binding, fluorescence; actives lie on both sides | binding response (% of control), % at 10 µM | hit rate 0.38% among 220,000 | AID 1441; call rule not given here;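 further: Galphao activated by GDP with aluminum fluoride before binding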
Target sequence (O15492 whole entry, looked up): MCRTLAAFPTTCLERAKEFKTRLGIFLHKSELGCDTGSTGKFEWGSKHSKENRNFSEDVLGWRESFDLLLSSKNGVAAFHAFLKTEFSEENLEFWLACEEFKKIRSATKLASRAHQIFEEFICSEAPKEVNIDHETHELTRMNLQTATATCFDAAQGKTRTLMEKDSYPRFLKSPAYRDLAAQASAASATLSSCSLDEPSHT
Target sequence (P09471 whole entry, looked up): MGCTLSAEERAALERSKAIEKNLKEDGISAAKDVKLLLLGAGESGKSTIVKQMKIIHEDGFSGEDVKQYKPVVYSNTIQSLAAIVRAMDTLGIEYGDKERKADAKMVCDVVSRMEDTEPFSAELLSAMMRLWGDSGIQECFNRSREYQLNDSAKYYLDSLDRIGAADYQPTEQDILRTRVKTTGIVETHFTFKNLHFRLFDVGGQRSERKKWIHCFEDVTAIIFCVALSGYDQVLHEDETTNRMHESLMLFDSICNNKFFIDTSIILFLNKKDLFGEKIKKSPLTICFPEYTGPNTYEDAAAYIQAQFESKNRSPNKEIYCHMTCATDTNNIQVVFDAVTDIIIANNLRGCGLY
RGS8-Gao reg: regulators of human RGS8-Galphao interaction | multiplexed bead flow cytometry, RGS8-Galphao binding; actives lie on both sides | response (percent of control binding), % at 10 µM | hit rate 0.34% among 220,000; in the data active means response below about 60% or above about 140%; inactive means in between;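 further: Galphao activated as the GDP aluminium fluoride complex binding bead-coupled RGS8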
RGS4-Gao reg: modulates binding of RGS4 to human Galphao; Multiplexed bead flow cytometry; actives lie on both sides; AID 1415; hit rate 0.33% among 220,000; binding response (% of control), % at 10 µM; P09471; in the data active means binding response below about 49% or above about 150%; inactive means in between;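 further: fluorescent Galphao activated with aluminum fluoride binding bead-coupled RGS4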
* = called active by the depositor; ? = inconclusive; . = no result shown; [ ] = remark or other dose. Shown are actives, neighbours in structure and some others; about 1.2% of the full set was active somewhere.

SMILES	RGS7-Gao	Avidin bead fluor	GSH bead fluor	RGS16-Gao	RGS8-Gao reg	RGS4-Gao reg
COc1ccccc1C1C(C(=O)NCc2ccccc2)=C(C)Nc2ncnn21 (centres undefined)	98	6	49	98	100	100
CS(=O)(=O)N(CC(=O)NCc1ccncc1)c1cc(Cl)ccc1Cl	98	12	12	100	101	100
COc1cccc(-n2c(SCC#N)nnc2-c2cnccn2)c1	112	6	247*	95	101	112
CC1=NN(c2ccc(N)cc2)C(=O)C1	12*	0	223*	-44	74	35*
COc1ccc(NC(=O)CC(NCCc2ccccc2)C(=O)O)c(OC)c1 (centres undefined)	99	23	13	101	101	99
COc1ccc(Br)cc1CNCCSc1nnnn1C	97	8	253*	98	99	102
CC(=O)NCCn1c(SCc2cccc([N+](=O)[O-])c2)nc2ccccc2c1=O	106	9	19	102	105	101
COc1ccc(Oc2ccccc2/C=C/C(=O)O)cc1	98	33	12	101	100	98
COC(=O)COc1ccc(S(=O)(=O)Nc2ccccc2C(=O)OC)cc1	146	63*	39	108	104	111
CC#CC(=O)N1CCC(CO)(CCc2ccccc2)CC1	112	20	9	105	99	105
Cc1ccccc1CS(=O)(=O)c1nnc([C@H](Cc2ccccc2)NC(=O)OC(C)(C)C)o1	132	48*	6	92	94	116
CS/C(N)=N/S(=O)(=O)c1ccc(NC(C)=O)cc1	?	75*	.	87	84	114
COc1nc(Nc2ccc(C(C)=O)cc2)nc(OC)n1	149	76*	33	239	94	188*[activator]
COc1ccc(NC(=O)N2CCOCC2)cc1OC	101	6	261*	89	101	100
CCc1nnc(NC(=O)CSc2nnc(CCc3nc4ccccc4[nH]3)n2C)s1	99	7	286*	103	99	99
O=C(COC(=O)c1ccc(S(=O)(=O)NCc2ccco2)cc1)c1ccccc1	102	6	11	106	102	100
CCOC(=O)CN(C(=O)CSc1nnc2c(n1)[nH]c1c(C)cc(C)cc12)c1ccccc1	105	7	257*	111	105	109
O=C(CCSCc1ccc(Cl)cc1)NCCc1ccccc1	97	12	11	93	97	103
CC1CCN(CC(CS(=O)(=O)c2ccc([N+](=O)[O-])cc2)N2CCC(C)CC2)CC1 (centres undefined)	?	10	.	94	98	95
CC(=O)NC12CC3CC(C1)CC(C(=O)OCC(=O)Nc1ncc(Cl)c(C)c1Cl)(C3)C2	102	8	262*	96	100	98
O=C(O)C1CC=CCC1C(=O)NCc1ccc2c(c1)OCO2 (centres undefined)	100	4	102*	104	103	98
CCOc1ccc(CC(=O)NNC(=O)NC2CCCCC2)cc1	94	9	20	99	101	99
CCc1ccc(C(=O)c2cnc3ccc(OC)cc3c2N2CCN(CC)CC2)cc1	103	15	14	104	104	106
CC(c1ccc(F)cc1)n1c(-c2cccs2)n[nH]c1=S (centres undefined)	?	9	14	92	97	101
Cc1ccc(C(=O)COC(=O)c2ccc3c(c2)C(=O)N(c2cccc4ncccc24)C3=O)cc1	101	23	2	134	98	162*[activator]
COc1ccc(CCN(C)Cc2ccc(OC)c(OCc3ccccc3)c2)cc1OC	127	50*	32	106	106	106
CCn1c(COc2ccc(=O)n(-c3ccccc3)n2)nnc1SCc1cccc(OC)c1	-3.1*	-1	12	-13*	13*	-20*
COc1cc(/C=C/C(=O)O)cc2c1OCCO2	?	10	15	101	102	105
Cc1nc2cc(NC(=O)N3CC4(C)CC3CC(C)(C)C4)ccc2n1C (centres undefined)	105	48*	19	97	98	99
CC(C)(C)C(=O)Nc1ccccc1C(=O)OCC(=O)c1ccc2c(c1)OCCO2	99	3	10	94	99	99
